Here are results for 40 compounds from PubChem BioAssay (EPA / NIEHS).

Usually AC50 stands for the concentration at which the activity in the assay is half-maximal.

Activity calls are given as the source filed them. How the source made its calls: active means hit-call score of the fitted dose curve at least 0.9, where 1 is the maximum; inactive means score below 0.9.

A short description of the assay: ATG_NFI_CIS: Attagene CIS-FACTORIAL HepG2 Assay for human Nuclear Factor I (NFI) (AID 2282989). The note with it: HepG2 cis-regulatory reporter, NFI response element transcription; actives raise or lower the signal. The protocol: ATG_CIS is a cell-based, multiplexed-readout assay that uses HepG2, a human liver cell line, with measurements taken at 24 hours after chemical dosing in a 24-well plate.ATG_NFI_CIS is one of 52 assay component(s) measured or calculated from the ATG_CIS assay. It is designed to make measurements of mRNA induction, a form of inducible reporter, as detected with fluorescence intensity signals by Reverse transcription polymerase chain reaction (RT-PCR) and Capillary electrophoresis technology.Data from the assay component ATG_NFI_CIS was analyzed into 1 assay endpoint. This assay endpoint, ATG_NFI_CIS, was analyzed with bidirectional fitting relative to DMSO as the negative control and baseline of activity. Using a type of inducible reporter, measures of mRNA for gain or loss-of-signal activity can be used to understand the reporter gene at the transcription factor-level as they relate to the gene NFIA. Furthermore, this assay endpoint can be referred to as a primary readout, because this assay has produced multiple assay endpoints where this one serves a reporter gene function. To generalize the intended target to other relatable targets, this assay endpoint is annotated to the dna binding intended target family, where the subfamily is nuclear factor I.
Human liver HepG2 cells are transiently transfected with multiple reporter transcription units (MRTUs) in 6-well plates using FuGene 6 reagent (Roche; 3 ml FuGene/1 mg DNA). The MRTU constructs are regulated by a cis-regulating element (promoter). […] A major difference between the CIS and TRANS system is that in CIS activities of endogenous TFs are measured, whereas the TRANS assay evaluates changes in activities of exogenous, chimeric NR-Gal4 proteins. […] At the end of 24 hour incubation, total RNA was isolated using TriZol reagent (Invitrogen). The isolated RNA is then reverse-transcribed using oligo(dT) primer and Mo-MLV reverse transcriptase (Invitrogen) with DNAse I (Ambion) treatment for 30 min. The one-tenth of the produced cDNA was amplified by PCR using Taq DNA polymerase (Invitrogen) and two reporter sequence-specific primers. The PCR products were fluorescently labeled by primer extension with 6-arboxyfluorescein (6-FAM) 5'-labeled reporter sequence-specific primer (2 min at 95 C, 20 s at 68 C and 10 min at 72 C) and these products were digested with 5U of HpaI (New England Biolabs) for 2h at 37 C. The fragments were purified using Qiaquick PCR columns (Qiagen), analyzed on an ABI 3130xL genetic analyzer (Applied Biosystems) with peak positions identified by using a set of X-rhodamine (ROX)-labeled MapMarker1000 molecular weight standards (BioVentures). The raw capillary electrophoresis data was processed using Attagraph software (Attagene).
Take `CCCCCCCCCCCCCCCC(=O)OC/C=C(C)/C=C/C=C(C)/C=C/C1=C(C)CCCC1(C)C`: the call was inactive. In the case of `CCOC(=O)C(C#N)=C(c1ccccc1)c1ccccc1`, the compound was classed as inactive.

Turning to `CCCC[P+](CCCC)(CCCC)CCCC`, the compound was called inactive. The same measure, in the same setting: the result for `CC1CCC(C(C)C)C(O)C1` (stereo not given) reads “inactive”. Same read-out and setting: the result for `NCC1CCCC(CN)C1` (stereo not given) reads “inactive”; that for `O=C(O)COCC(=O)O`, “inactive”; that for `CC(C)(C)C1=CC(=O)C(C(C)(C)C)=CC1=O`, “inactive”.

In the case of `C=CCCC(=O)/C=C/C1C(C)=CCCC1(C)C` (stereo not given), the result was inactive. On the same count and under the same terms, the result for `O=C1CCCC=CCCCCCCCCCC1` reads “inactive”; that for `C=C(CC(=O)O)C(=O)O`, “inactive”. Still for that read-out and setting: in the case of `COS(=O)(=O)O` it was “inactive”; in that of `CSCCC=O`, “inactive”.

On to `CCOc1ccc(N=Nc2ccc(C=Cc3ccc(N=Nc4ccc(OCC)cc4)cc3S(=O)(=O)O)c(S(=O)(=O)O)c2)cc1`, for which the call was inactive.

In the case of `COCCOCCOCCO`, the compound was classed as inactive. Same read-out and setting: the result for `O=C(O)c1cc(C(=O)O)cc([N+](=O)[O-])c1` reads “inactive”.

In the case of `CCCCCCCC(=O)OCC(O)CO` (stereo not given), the result was inactive.

In the case of `CCOC(=O)CN`, the outcome was inactive. On to `CCOC(=O)COC(=O)c1cc(Oc2ccc(C(F)(F)F)cc2Cl)ccc1[N+](=O)[O-]`, for which the result was inactive. The same measure, in the same setting: in the case of `c1ccc(CCc2ccccc2)cc1` it was “inactive”; in that of `C1CCOC1`, “inactive”.

Regarding `CCC1CCCCC1`, the compound was classed as inactive. Still for that read-out and setting: in the case of `C=CC(=O)OCCCC` it was “inactive”; in that of `O=P(O)(O)O`, “inactive”. Same read-out and setting: the result for `O=C1OC(=O)c2c(Cl)c(Cl)c(Cl)c(Cl)c21` reads “inactive”; that for `CCC(=O)O[C@@H]1C[C@H]2CC[C@]1(C)C2(C)C`, “inactive”; that for `C=C(C#N)C(=O)OCC`, “inactive”. On the same count and under the same terms, the result for `COC(C)(C)CCCC(C)CC=O` (stereo not given) reads “inactive”.

Turning to `Cc1ccc(-c2ccccc2)cc1`, the compound was called inactive. Same read-out and setting: in the case of `CCCN(CCC)S(=O)(=O)c1ccc(C(=O)O)cc1` it was “inactive”.

Consider `COc1ccc(CCC(C)=O)cc1`, for which the compound was classed as inactive.

With `CCc1ccc(O)cc1`, the compound was classed as inactive.

Consider `OCCc1ccccc1`, for which the result was inactive. The same measure, in the same setting: the result for `CCCC(C)C(O)CC` (stereo not given) reads “inactive”. `CC(=O)Nc1ccc(C(=O)CCl)cc1`: the AC50 was 8.18 µM (active). Regarding `CS(C)=O`, the compound was classed as inactive.

With `IC(I)I`, the compound was classed as inactive.

Turning to `OCC(O)c1ccccc1` (stereo not given), the result was inactive. The same measure, in the same setting: in the case of `CCCCCCC(O)CCCCCCCCCCC(=O)O` (stereo not given) it was “inactive”. Still for that read-out and setting: the result for `CCCCCCCCCC(=O)OC` reads “inactive”; that for `Cc1ccc2c(c1)C(=O)OC2=O`, “inactive”.
